Compounds without any hit were thinned out: in the full panel of roughly 79,000, 15% have a hit. Unmarked numbers belong to inactive results. Activity calls are given as the source filed them. Rule as the data show it: active = growth inhibition above about 70%; inactive = the rest.
Legend:
[1] = NCI Yeast Anticancer Drug Screen. Data for the rad50 strain (AID 155);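 also: 0% = growth of vehicle-only cultures of the same strain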; details: S. cerevisiae rad50 strain growth inhibition, active compounds read high
How it was run: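 Inhibition values express reduced yeast growth in compound-treated cultures relative to vehicle-treated controls.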

[2] = NCI Yeast Anticancer Drug Screen. Data for the mec2-1 strain (AID 157); details: S. cerevisiae mec2-1 strain, active compounds read high
How it was run: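 Mutant yeast (mec2-1) grown with compound; growth inhibition relative to vehicle control reported.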

[3] = NCI Yeast Anticancer Drug Screen. Data for the sgs1 mgt1 strain (AID 161);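 also: 0% = growth of cultures given vehicle only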; details: S. cerevisiae sgs1 mgt1 strain, active compounds read high
How it was run: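 Growth of a repair-deficient yeast mutant was monitored after compound treatment and expressed as inhibition relative to vehicle-treated cultures.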

[4] = NCI Yeast Anticancer Drug Screen. Data for the cln2 rad14 strain (AID 165);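 also: 0% = growth equal to vehicle treated cultures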; details: S. cerevisiae cln2 rad14 strain, active compounds read high
How it was run: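 Readout is yeast growth inhibition versus vehicle-treated controls, using a strain with cln2 and rad14 alterations exposed to compound.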

[5] = NCI Yeast Anticancer Drug Screen. Data for the bub3 strain (AID 167); details: S. cerevisiae bub3 mutant strain, active compounds read high
How it was run: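 Steps: expose the mutant yeast strain to compound; grow alongside vehicle-treated cultures; measure growth; express inhibition against the vehicle cultures.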

[6] = NCI Yeast Anticancer Drug Screen. Data for the mlh1 rad18 strain (AID 175); details: S. cerevisiae mlh1 rad18 strain growth inhibition, active compounds read high
How it was run: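 Genetically defined yeast (DNA repair-deficient) exposed to compounds; growth inhibition determined relative to vehicle.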

[7] = at 5.0 µM (retest, dose inferred, filed as 0.5)
[8] = at 50.0 µM (retest, dose inferred, filed as 5.0)

## O=C1Sc2sc(=S)sc2SC1c1ccccc1 (configuration not stated)
[1]; [7]
  growth inhibition: -4%
[1]; [8]
  growth inhibition: 87% (active)
[1]; at 50.0 µM
  growth inhibition: 40.5%
[2]; [7]
  growth inhibition: -1%
[2]; [8]
  growth inhibition: 91% (active)
[2]; at 50.0 µM
  growth inhibition: 36.5%
[3]; [7]
  growth inhibition: 5%
[3]; [8]
  growth inhibition: 98% (active)
[3]; at 50.0 µM
  growth inhibition: 82.2% (active)
[4]; [7]
  growth inhibition: -1%
[4]; [8]
  growth inhibition: 79% (active)
[4]; at 50.0 µM
  growth inhibition: 58.1%
[5]; [7]
  growth inhibition: -4%
[5]; [8]
  growth inhibition: 95% (active)
[5]; at 50.0 µM
  growth inhibition: 32.6%
[6]; [7]
  growth inhibition: 2%
[6]; [8]
  growth inhibition: 97% (active)
[6]; at 50.0 µM
  growth inhibition: 90.5% (active)

## CCC/C(=N\NC(=S)N1CCCCCC1)c1ccccn1
[1]; [7]
  growth inhibition: 69%
[1]; [8]
  growth inhibition: 97% (active)
[1]; at 50.0 µM
  growth inhibition: 90.3% (active)
[2]; [7]
  growth inhibition: 77% (active)
[2]; [8]
  growth inhibition: 97% (active)
[2]; at 50.0 µM
  growth inhibition: 93.5% (active)
[3]; [7]
  growth inhibition: 72% (active)
[3]; [8]
  growth inhibition: 97% (active)
[3]; at 50.0 µM
  growth inhibition: 90.9% (active)
[4]; [7]
  growth inhibition: 66%
[4]; [8]
  growth inhibition: 97% (active)
[4]; at 50.0 µM
  growth inhibition: 91.7% (active)
[5]; [7]
  growth inhibition: 90% (active)
[5]; [8]
  growth inhibition: 96% (active)
[5]; at 50.0 µM
  growth inhibition: 90.7% (active)
[6]; [7]
  growth inhibition: 82% (active)
[6]; [8]
  growth inhibition: 96% (active)
[6]; at 50.0 µM
  growth inhibition: 90.2% (active)

## CCCCCCCCCCCCCCCCCO
[1]; [7]
  growth inhibition: -4%
[1]; [8]
  growth inhibition: 6%
[1]; at 50.0 µM
  growth inhibition: 71% (active)
[2]; [7]
  growth inhibition: -3%
[2]; [8]
  growth inhibition: -7%
[2]; at 50.0 µM
  growth inhibition: 63.3%
[3]; [7]
  growth inhibition: -3%
[3]; [8]
  growth inhibition: 7%
[3]; at 50.0 µM
  growth inhibition: 50%
[4]; [7]
  growth inhibition: -1%
[4]; [8]
  growth inhibition: -5%
[4]; at 50.0 µM
  growth inhibition: -15.6%
[5]; [7]
  growth inhibition: 10%
[5]; [8]
  growth inhibition: 8%
[5]; at 50.0 µM
  growth inhibition: 75.2% (active)
[6]; [7]
  growth inhibition: -9%
[6]; [8]
  growth inhibition: -3%
[6]; at 50.0 µM
  growth inhibition: 77.8% (active)

## COC1(OC)CNC(C(=O)O)C1 (configuration not stated)
[1]; [7]
  growth inhibition: -154%
[1]; [8]
  growth inhibition: -139%
[1]; at 50.0 µM
  growth inhibition: 19.1%
[2]; [7]
  growth inhibition: -44%
[2]; [8]
  growth inhibition: -45%
[2]; at 50.0 µM
  growth inhibition: 2.65%
[3]; [7]
  growth inhibition: -66%
[3]; [8]
  growth inhibition: -59%
[3]; at 50.0 µM
  growth inhibition: 18.2%
[4]; [7]
  growth inhibition: -54%
[4]; [8]
  growth inhibition: -49%
[4]; at 50.0 µM
  growth inhibition: 2.4%
[5]; [7]
  growth inhibition: -71%
[5]; [8]
  growth inhibition: -66%
[5]; at 50.0 µM
  growth inhibition: 21.4%
[6]; [7]
  growth inhibition: -141%
[6]; [8]
  growth inhibition: -111%
[6]; at 50.0 µM
  growth inhibition: 13.3%

## COC(O)C(=O)c1c2c(cc3c1CC1(Cc4cc5c(cc4C1)CCC5)C3)CCC2 (configuration not stated)
[1]; [7]
  growth inhibition: 69%
[1]; [8]
  growth inhibition: 98% (active)
[1]; at 50.0 µM
  growth inhibition: 69%
[2]; [7]
  growth inhibition: 99% (active)
[2]; [8]
  growth inhibition: 99% (active)
[2]; at 50.0 µM
  growth inhibition: 80.5% (active)
[3]; [7]
  growth inhibition: 94% (active)
[3]; [8]
  growth inhibition: 98% (active)
[3]; at 50.0 µM
  growth inhibition: 83.2% (active)
[4]; [7]
  growth inhibition: 99% (active)
[4]; [8]
  growth inhibition: 98% (active)
[4]; at 50.0 µM
  growth inhibition: 87.6% (active)
[5]; [7]
  growth inhibition: 99% (active)
[5]; [8]
  growth inhibition: 98% (active)
[5]; at 50.0 µM
  growth inhibition: 88.5% (active)
[6]; [7]
  growth inhibition: 99% (active)
[6]; [8]
  growth inhibition: 98% (active)
[6]; at 50.0 µM
  growth inhibition: 90.5% (active)

## COC(=O)Nc1nc2ccc(C(=O)c3ccccc3)cc2[nH]1
[1]; [7]
  growth inhibition: 0%
[1]; [8]
  growth inhibition: -9%
[1]; at 50.0 µM
  growth inhibition: 55%
[2]; [7]
  growth inhibition: 3%
[2]; [8]
  growth inhibition: -7%
[2]; at 50.0 µM
  growth inhibition: 46.9%
[3]; [7]
  growth inhibition: -1%
[3]; [8]
  growth inhibition: -5%
[3]; at 50.0 µM
  growth inhibition: 43.8%
[4]; [7]
  growth inhibition: -1%
[4]; [8]
  growth inhibition: -24%
[4]; at 50.0 µM
  growth inhibition: 45%
[5]; [7]
  growth inhibition: 10%
[5]; [8]
  growth inhibition: 16%
[5]; at 50.0 µM
  growth inhibition: 71.5% (active)
[6]; [7]
  growth inhibition: 1%
[6]; [8]
  growth inhibition: 17%
[6]; at 50.0 µM
  growth inhibition: 67.5%

## COc1ccc(/C=C2\CCC(CN(C)C)C2=O)cc1 (configuration not stated)
[1]; [7]
  growth inhibition: 19%
[1]; [8]
  growth inhibition: 89% (active)
[1]; at 50.0 µM
  growth inhibition: 93.8% (active)
[2]; [7]
  growth inhibition: 19%
[2]; [8]
  growth inhibition: 99% (active)
[2]; at 50.0 µM
  growth inhibition: 93.3% (active)
[3]; [7]
  growth inhibition: 33%
[3]; [8]
  growth inhibition: 99% (active)
[3]; at 50.0 µM
  growth inhibition: 93.2% (active)
[4]; [7]
  growth inhibition: 27%
[4]; [8]
  growth inhibition: 48%
[4]; at 50.0 µM
  growth inhibition: 91.8% (active)
[5]; [7]
  growth inhibition: 36%
[5]; [8]
  growth inhibition: 99% (active)
[5]; at 50.0 µM
  growth inhibition: 92.6% (active)
[6]; [7]
  growth inhibition: 24%
[6]; [8]
  growth inhibition: 98% (active)
[6]; at 50.0 µM
  growth inhibition: 88.8% (active)

## CCOC(=O)C(C)(c1c(C)[nH]c2ccccc12)c1c(C)[nH]c2ccccc12
[1]; [7]
  growth inhibition: 1%
[1]; [8]
  growth inhibition: 96% (active)
[1]; at 50.0 µM
  growth inhibition: 94.8% (active)
[2]; [7]
  growth inhibition: -1%
[2]; [8]
  growth inhibition: 94% (active)
[2]; at 50.0 µM
  growth inhibition: 95.6% (active)
[3]; [7]
  growth inhibition: 3%
[3]; [8]
  growth inhibition: 87% (active)
[3]; at 50.0 µM
  growth inhibition: 95.8% (active)
[4]; [7]
  growth inhibition: 4%
[4]; [8]
  growth inhibition: 95% (active)
[4]; at 50.0 µM
  growth inhibition: 93% (active)
[5]; [7]
  growth inhibition: 6%
[5]; [8]
  growth inhibition: 96% (active)
[5]; at 50.0 µM
  growth inhibition: 95.5% (active)
[6]; [7]
  growth inhibition: 5%
[6]; [8]
  growth inhibition: 92% (active)
[6]; at 50.0 µM
  growth inhibition: 95.3% (active)

## C=CCOc1ccc2c(c1)CC=C1[C@@H]2CC[C@]2(C)C(=N\O)/C(=N/O)C[C@@H]12
[1]; [7]
  growth inhibition: 10%
[1]; [8]
  growth inhibition: 95% (active)
[1]; at 50.0 µM
  growth inhibition: 98.8% (active)
[2]; [7]
  growth inhibition: -7%
[2]; [8]
  growth inhibition: 99% (active)
[2]; at 50.0 µM
  growth inhibition: 99.1% (active)
[3]; [7]
  growth inhibition: -9%
[3]; [8]
  growth inhibition: 99% (active)
[3]; at 50.0 µM
  growth inhibition: 99% (active)
[4]; [7]
  growth inhibition: -2%
[4]; [8]
  growth inhibition: 99% (active)
[4]; at 50.0 µM
  growth inhibition: 98.1% (active)
[5]; [7]
  growth inhibition: 1%
[5]; [8]
  growth inhibition: 99% (active)
[5]; at 50.0 µM
  growth inhibition: 98.8% (active)
[6]; [7]
  growth inhibition: 45%
[6]; [8]
  growth inhibition: 99% (active)
[6]; at 50.0 µM
  growth inhibition: 99% (active)
